MCF10A rereplic: A quantitative high throughput screen for small molecules that induce DNA re-replication in MCF 10a normal breast cells. MCF 10A DNA re-replication, Hoechst nuclear intensity, 48 h. actives 2.9% (n = 350,000). Potency, µM (series often up to 46.1 µM), without a hit: at the highest dose activity, positive = re-replication, usual class: activators; note: % of control where 0% means no effect; nearly all actives have a fitted effect of over 50% in size
KB-V1 MDR tox: qHTS assay for MDR1-selective chemotherapeutics: Primary screen using the drug-selected MDR subline cells KB-V1; KB-V1 MDR cells viability, CellTiter-Glo, 72 h; Potency, µM (series often up to 46.1 µM), hits mostly cytotoxic; actives 3.4% (n = 400,000); note: % is set by controls: 0 for no effect and ±100 for the full control effect; nearly all actives have a fitted effect of over 60% in size
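Cytotoxicity toward P-gp-expressing KB-V1 cells was determined as loss of CellTiter-Glo luminescence after 72 h at 37 degrees C. Compounds were tested in quantitative HTS format across a concentration range, with curves fitted to normalized data.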
SW480 rereplic: A quantitative high throughput screen for small molecules that induce DNA re-replication in SW480 colon adenocarcinoma cells; actives 1.8% (n = 340,000); Potency, µM (highest dose often 46.1 µM), for the others: at the top dose re-replication activation, actives largely listed as activators; SW480 DNA re-replication, Hoechst DNA content imaging, 48 h; AID 624297, 2012; note: % of control where 0% means no effect; nearly all actives have a fitted effect of over 55% in size
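Image-based DNA-content assay: after two days of treatment, nuclei were labelled with the DNA dye Hoechst and imaged, and hits were compounds raising the count of nuclei showing high fluorescence intensity.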
KB-3-1 tox: qHTS assay for MDR1-selective chemotherapeutics: Primary screen using the parental adenocarcinoma cell KB-3-1; KB-3-1 viability, CellTiter-Glo ATP luminescence, 72 h; Potency, µM (series often up to 46.1 µM), most hits filed as cytotoxic; AID 1347075, 2019; actives 1.4% (n = 400,000); note: % is set by controls: 0 for no effect and ±100 for the full control effect; nearly all actives have a fitted effect of over 60% in size
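KB-3-1 parental drug-naive adenocarcinoma cells in DMEM/10% FBS, incubated 72 h at 37 C with pin-transferred compounds across a concentration series. Viability by CellTiter-Glo luminescence; concentration-response curves fitted after normalization.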
ELG1 repair inh: qHTS screen for small molecules that inhibit ELG1-dependent DNA repair in human embryonic kidney (HEK293T) cells expressing luciferase-tagged ELG1. HEK293T ELG1-luciferase reporter, luminescence, 16 h; DNA damage induced by 5-fluorouridine. Potency, µM (top dose mostly 46.1 µM), inactives show at the top dose activity change, negative = inhibition, most hits filed as inhibitors. actives 2.3% (n = 330,000). AID 504467, 2011; note: % is set by controls: 0 for no effect and ±100 for the full control effect; nearly all actives have a fitted effect of over 55% in size
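Step one: seed 2,000 cells per well. Step two: pin-transfer compound or DMSO alongside 5-fluorouridine. Step three: incubate 16 hr, 37 °C, 5% CO2. Step four: add ONE-Glo, wait 30 min, read luminescence.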
Starred values were filed as active, the others as inactive; i = inactive; ? = inconclusive; nt = not tested or not shown; [ ] = dose if it differs, or a comment. The list is not random: actives were taken first. Their share in the collection is about 8.1%. Calls come from the whole dose curve; as a rule, active = well fitted curve in the direction sought with a large enough effect; inconclusive = small, poorly fitted or top-dose-only effect, or another doubt; inactive = no such curve, though single readings can be large; an effect the other way counts as inactive or inconclusive. Potency is the fitted concentration of half-maximal effect.

SMILES	MCF10A rereplic	KB-V1 MDR tox	SW480 rereplic	KB-3-1 tox	ELG1 repair inh
CCc1nnc(NC(=O)CSc2nnc(-c3ccccc3O)n2-c2ccc(C)cc2C)s1	9.2µM*	18.4µM*	18.4µM*	?	nt
Cc1ccc(Oc2ccc(OCC(=O)NC3CCS(=O)(=O)C3)cc2)cc1 (stereo not given)	17.0%	?	-4.4%	?	11.6µM*
Cc1ccc2nc(SCC(=O)c3cc(C)n(C)c3C)[nH]c2c1	21.2%	i	-24.7%	i	2.2%
COc1ccc(/C=N/NC(=O)c2cc(-c3ccccc3)nc3ccccc23)c(OC)c1	?	i	-5.2%	i	11.6µM*
C#CCN(C[C@@H]1[C@@H](OC(=O)NCc2ccccc2)[C@@H](OC(=O)NCc2ccccc2)CN(C(=O)OC(C)C)N1C(=O)OC(C)C)S(=O)(=O)c1ccc(C)cc1	nt	i	nt	i	nt
CCN(CC(=O)Nc1ccc(NC(C)=O)cc1)C(=O)/C=C/c1cn(-c2ccccc2)nc1-c1ccc(F)cc1	9.6%	i	-15.5%	i	?
CCCNC(=O)c1ccc(N2CCC3(CC2)CC(c2ccccc2)=NO3)c(NC(=O)c2ccccc2)c1	-2.4%	i	-3.6%	i	6.51µM*
CCc1cc2c(=O)c(-c3cscn3)coc2c(CN(C)C)c1O	10.3µM*	i	?	i	-22.7%
CCn1cc(C(=O)OCC(=O)c2cc(C)n(-c3ccc(OC(F)F)cc3)c2C)c(=O)c2ccc(C)nc21	13µM*	23.1µM*	?	i	?
CCCCCOc1ccc(CSC(=N)N)cc1[N+](=O)[O-]	?	18.4µM*	?	?	?
COc1ccccc1NC(=O)CSc1nc2n[nH]c(C)c2c(=N)n1-c1ccccc1Cl	?	16.4µM*	24.9%	?	?
CCCNC(=O)Cn1c(=O)/c(=C/c2ccc(-c3ccc([N+](=O)[O-])cc3)o2)s/c1=C\C(=O)C(C)(C)C	18.4µM*	i	7.31µM*	?	nt
CCOC(=O)C1CCCN(C(=O)c2ccc3c(=O)n(CCOC)c(=S)[nH]c3c2)C1 (stereo not given)	?	23.1µM*	0.0%	i	8.2µM*
N=c1c(S(=O)(=O)c2ccc(Cl)cc2)cc2c(=O)n3ccccc3nc2n1Cc1ccco1	?	i	5.17µM*	?	-18.7%
COc1ccc(Cn2nnnc2C(CC(C)C)N2CCN(c3ccccc3)CC2)cc1 (stereo not given)	?	?	0.1%	i	?
CCn1c(C)c(CS(=O)(=O)c2ccccc2)[nH]c1=O	7.31µM*	i	8.2µM*	i	5.0%
CCC(C(=O)O)n1ccc2cc(S(=O)(=O)N3CCCCC3)ccc21 (stereo not given)	nt	?	nt	i	nt
CC(C)c1onc(C(=O)N2CCN(c3ccc(F)cc3)CC2)c1[N+](=O)[O-]	-0.2%	i	20.6µM*	i	12.0%
COc1ccc(CCn2c(=N)c(C(=O)N3CCN(C)CC3)cc3c(=O)n4ccccc4nc32)cc1	9.2µM*	i	23.1µM*	i	-1.3%
COc1ccccc1NC(=S)N(Cc1ccco1)Cc1cc2cc(C)ccc2[nH]c1=O	?	?	?	1.84µM*	16.4µM*
CCOC(=O)C(C)(C)N(Cc1ccccc1C)S(=O)(=O)c1ccc(Cl)c([N+](=O)[O-])c1	18.4µM*	i	?	i	?
CCN(CC)C(=O)Cn1c(=O)n(Cc2ccc(C(=O)NCc3ccc(C)cc3)cc2)c(=O)c2ccccc21	nt	i	nt	i	nt
CCc1ccc2oc(-c3ccc(OC)cc3)cc(=Nc3cccc(C(=O)O)c3)c2c1	23.1µM*	i	24.8%	i	?
CCCc1cc(=O)oc2c(C)c(OCC(=O)NC3CCN(Cc4ccccc4)CC3)ccc12	-12.3%	i	-1.4%	i	-6.0%
Cc1ccc2c(/C=C/c3ccc(N(C)C)cc3)ccnc2c1	nt	?	nt	i	nt
SMILES	MCF10A rereplic	KB-V1 MDR tox	SW480 rereplic	KB-3-1 tox	ELG1 repair inh
CCOc1ccc(N(C)S(=O)(=O)c2ccc3c(c2)CCCN3C(C)=O)cc1	nt	i	nt	i	nt
Cc1nnc(NC(=O)Nc2cccc(Cl)c2)s1	-2.5%	?	-6.1%	i	-6.0%
CCOc1ccc(NS(=O)(=O)c2ccc3[nH]cc(C(=O)N(C)C4CCCCC4)c(=O)c3c2)cc1	nt	?	nt	i	nt
Cc1[nH]nc2nc(SCC(=O)NC3CCCCC3)n(-c3ccc(Br)cc3)c(=N)c12	11.6µM*	i	?	?	?
Cc1cnc(NC(=O)CSc2ncc(-c3ccccc3)n2Cc2ccco2)s1	?	20.6µM*	2.4%	i	?
Brc1cnc2nc(SCc3nc4ccccc4[nH]3)[nH]c2c1	3.3%	i	-17.2%	i	0.2%
Cc1sc2cc3c(c(C(=O)c4ccccc4)[n+]2c1C)-c1cccc2cccc-3c12	11.6µM*	i	?	7.31µM*	23.1µM*
Cc1cc(=O)[nH]c(N=N/C(=N/Nc2ccc(O)cc2)c2ccccc2)n1	?	i	-1.8%[9.22 µM]	?	-10.6%
CN(C)c1ccc(S(=O)(=O)N2CCCCC2)cc1NC(=O)CCNC(=O)c1ccccc1Cl	-1.1%	i	0.3%	i	nt
COc1ccc(CCCNC(=O)C2(C)Cc3c(-c4ccc(C(N)=O)cc4)ccnc3O2)cc1 (stereo not given)	nt	i	nt	i	nt
CCOc1cc(C(N)=O)cc(Br)c1OC	-1.1%	i	5.0%	i	5.17µM*
Cc1oc(-c2ccc(C(=O)N(C)Cc3ccccc3)cc2)nc1CN1CCc2ccccc21	nt	13µM*	nt	14.6µM*	nt
Nc1[nH]c(C(=O)c2ccccc2)c(-c2ccc(Br)cc2)c1C(=O)NCCc1c[nH]c2ccccc12	nt	?	nt	i	nt
c1cn2c(NC3CCCCC3)c(-c3ccc(SC4CCCCC4)cc3)nc2cn1	?	i	-1.5%	i	?
CCCC/C(C)=N/NC(=O)CN(c1ccc(Br)cc1)S(=O)(=O)c1ccccc1	16.2%	i	?	i	4.8%
O=S1(=O)C=C(SCc2ccc(Cl)c(Cl)c2)Nc2ccccc21	?	14.6µM*	?	?	-12.2%
Cc1cc(C)cc(NC(=O)c2cc(S(=O)(=O)NCCC3=CCCCC3)ccc2F)c1	nt	?	nt	i	nt
CC(C)(C)[C@H]1COC(=O)[C@@H](Cc2ccc(F)cc2)CC/C=C/C[C@@H](CC(=O)N[C@@H](CO)Cc2ccccc2)C(=O)N1	0.4%	i	?	i	25.9µM*
O=C(NCc1ccc2c(c1)OCO2)C(=O)NCC(c1ccco1)N1CCN(c2ccccc2)CC1 (stereo not given)	?	i	2.0%	i	?
O=C(NCC(c1cccs1)S(=O)(=O)c1cccs1)c1ccc(C(F)(F)F)cc1 (stereo not given)	nt	i	nt	i	nt
CCOC(=O)c1c(-c2ccccc2)nnn1-c1nc(OCC)nc(N2CCCCC2)n1	14.6µM*	20.6µM*	11.9%	?	?

Screens (PubChem)
